According to PubChem BioAssay (NCATS):
Results filed as inconclusive are left out. The source made the active and inactive calls. The call rests on the fitted dose curve; in most records, active means well fitted cell-killing curve with a large enough effect; inconclusive means small, poorly fitted or top-dose-only effect, or effect the other way; inactive means no such curve, though single readings can be large or run the other way.

Test: Quantitative High-Throughput drug screen in 47 multiple myeloma cell lines against the NCATS MIPE library collection: PE2_PLB cell viability assay (AID 1919869); further: nearly all actives have a fitted effect of over 35% in size
Conditions: PE2_PLB myeloma cells viability, ATP luminescence, 48 h; series mostly up to 45.8 µM; viability (% of control): at the top concentration
Description: PI: Beverly A. Mock Ph.D.
Laboratory of Cancer Biology and Genetics,
Center for Cancer Research, National Cancer Institute,
National Institute of Health, Bethesda, Maryland
Drug resistance and disease progression are common in multiple myeloma (MM) patients, underscoring the need for new therapeutic combinations. […] We hypothesized that effective combinations would reduce MYC expression and enhance p16 activity. […] These preclinical data identify potentially useful drug combinations for evaluation in drug-resistant MM and reveal potential mechanisms of combined drug sensitivity.
Described herein is the primary MIPE qHTS used to cherrypick compounds. Validated compounds were then further tested for potential synergistic activiy.
[1] Peat TJ, Gaikwad SM, Dubois W, Gyabaah-Kessie N, Zhang S, Gorjifard S, Phyo Z, Andres M, Hughitt VK, Simpson RM, Miller MA, Girvin AT, Taylor A, Williams D, D'Antonio N, Zhang Y, Rajagopalan A, Flietner E, Wilson K, Zhang X, Shinn P, Klumpp-Thomas C, McKnight C, Itkin Z, Chen L, Kazandijian D, Zhang J, Michalowski AM, Simmons JK, Keats J, Thomas CJ, Mock BA. Drug combinations identified by high-throughput screening promote cell cycle transition and upregulate Smad pathways in myeloma. Cancer Lett. 2023 Aug 1;568:216284. doi: 10.1016/j.canlet.2023.216284. Epub 2023 Jun 24. PMID: 37356470; PMCID: PMC10408729.
SEQUENCE No. (e.g., 1, 2, 3, etc.); […] (e.g., Cells, Incubation, Reagent, etc.); VALUE and DESCRIPTION.
1; Cells; 5 uL; white, solid bottom 1536-well Greiner assay plate.
2; Compounds; 23 nL; Kalypsis pin tool (Wako USA) equipped with a 1536-well pin head to transfer to the assay plates.
3; Incubation; 48 hours; 37C incubation.
4; Reagent;5uL; CellTiter Glo (Promega).
5; Detector; 425V; Luminescence; Viewlux PerkinElmer.
NOTES (numbers refer to Sequence numbers above)
1. The cell-based screening methods employed in this study were like those previously published. Briefly, the corresponding myeloma cell lines were screened in 1,536-well plates with 500 cells, 5-uL per well for inhibition of cell viability (assessed by measuring ATP levels with CellTiterGlo).
2. NCATS MIPE 4.0 library of approved and investigational drugs were added using the Kalypsis pin tool. Wells treated with DMSO only for 100% viability and media only for 0% viability were used as controls.
3. The assay plates were covered and incubated for 48 hours in a 37C, 5% CO2 incubator with controlled humidity.
4. After 48 hours, CellTilter-GloTM luminescent substrate mix (Promega) reagent was added to the assay plate and plates we incubated for 5 min at room temperature.
5. Signal was measured as median relative luminescence units on a ViewLux (PerkinElmer) multiplate reader.
[1] Heske CM, Davis MI, Baumgart JT, Wilson K, Gormally MV, Chen L, Zhang X, Ceribelli M, Duveau DY, Guha R, Ferrer M, Arnaldez FI, Ji J, Tran HL, Zhang Y, Mendoza A, Helman LJ, Thomas CJ. Matrix Screen Identifies Synergistic Combination of PARP Inhibitors and Nicotinamide Phosphoribosyltransferase (NAMPT) Inhibitors in Ewing Sarcoma. Clin Cancer Res. 2017 Dec 1;23(23):7301-7311. doi: 10.1158/1078-0432.CCR-17-1121. Epub 2017 Sep 12. PMID: 28899971; PMCID: PMC6636827.
Potency means the concentration at half of the fitted maximal effect.

SMILES | Potency | viability (% of control)
Cc1n[nH]c(C)c1Cc1sc2c(c1C(=O)N1C[C@H](O)CO1)c(=O)n(C)c(=O)n2CC(C)C | 0.235 µM (active) | 
C[C@H](NC(=O)Cc1cc(F)cc(F)c1)C(=O)N[C@@H]1C(=O)N(C)c2ccccc2-c2ccccc21 | 5.9 µM (active) | 
O=C1CCCC2=C1C(c1[nH]ncc1Cl)N=C(Nc1nc3ccccc3o1)N2 (stereo not given) | 0.526 µM (active) | 
CCN(c1ccccc1)c1cc(NC)[n+](C)c(C)n1 |  | 113% (inactive)
CCn1cc(C(=O)O)c(=O)c2cc(F)c(N3CCNC(C)C3)c(F)c21 (stereo not given) |  | 114% (inactive)
O=c1ncn2nc(Sc3ccc(F)cc3F)ccc2c1-c1c(Cl)cccc1Cl | 3.72 µM (active) | 
O=NN(CCCl)C(=O)NCCCl |  | 120% (inactive)
CCOc1ccn(-c2ccc(F)cc2)c(=O)c1C(=O)Nc1ccc(Oc2ccnc(N)c2Cl)c(F)c1 | 13.2 µM (active) | 
Nc1nc2[nH]cc(CCc3ccc(C(=O)N[C@@H](CCC(=O)O)C(=O)O)cc3)c2c(=O)[nH]1 |  | 112% (inactive)
Cc1cccc(-c2[nH]c(C(C)(C)C)nc2-c2ccc3nccnc3c2)n1 | 2.09 µM (active) | 
CS(=O)(=O)c1cccc(CNc2nc(Nc3ccc4c(c3)CCC(=O)N4)ncc2C(F)(F)F)c1 | 18.7 µM (active) | 
COc1cccc2cc(-c3nc(C4CCC(C(=O)O)CC4)n4ncnc(N)c34)[nH]c12 (stereo not given) | 0.372 µM (active) | 
Cc1oncc1C(=O)Nc1ccc(C(F)(F)F)cc1 |  | 91.4% (inactive)
c1ccc([C@H]2CN3CCSC3=N2)cc1 |  | 126% (inactive)
NS(=O)(=O)c1cc2c(cc1Cl)NC=NS2(=O)=O |  | 97.8% (inactive)
CC(c1cc2ccccc2s1)N(O)C(N)=O (stereo not given) |  | 104% (inactive)
CC[C@@H](C)[C@H](NC(=O)[C@H](CC1CCCCC1)NC(=O)c1ccno1)C(=O)N1CCC2(CCc3ccccc32)CC1 |  | 78% (inactive)
CN[C@@H](C)C(=O)N[C@H]1CCCC[C@H]2CC[C@@H](C(=O)N[C@@H](c3ccccc3)c3cn(CCCCc4ccc(CCCCn5cc([C@@H](NC(=O)[C@@H]6CC[C@@H]7CCCC[C@H](NC(=O)[C@H](C)NC)C(=O)N76)c6ccccc6)nn5)cc4)nn3)N2C1=O | 18.7 µM (active) | 
CN(C)c1ccc(C2Nc3ccc4ccccc4c3C3=C2C(=O)CC(C)(C)C3)cc1Br (stereo not given) | 5.26 µM (active) | 
Nc1ccc(S(=O)(=O)Nc2ccnn2-c2ccccc2)cc1 |  | 110% (inactive)

SMILES | Potency | viability (% of control)
CC(C=CC1=C(C)CCCC1(C)C)=CC=CC(C)=CC(=O)O | 16.6 µM (active) | 
COc1ccc(-c2ccc3c(N4CCOCC4)nc(N4C[C@@H](C)O[C@@H](C)C4)nc3n2)cc1CO | 0.833 µM (active) | 
CN(C(=O)c1ccc(F)cc1C(F)(F)F)C1CCN(c2nnc(-c3ccnn3C)c3ccccc23)CC1 | 18.7 µM (active) | 
N[C@@H]1CONC1=O |  | 111% (inactive)
O=C(NOC[C@H](O)CO)c1ccc(F)c(F)c1Nc1ccc(I)cc1F | 0.0662 µM (active) | 
CC1(C)SCCN(S(=O)(=O)c2ccc(OCC#CCO)cc2)[C@@H]1C(=O)NO |  | 111% (inactive)
Cn1c(=O)c(F)c(Nc2ccc(I)cc2F)c2c(=O)n(C[C@@H](O)CO)cnc21 | 9.35 µM (active) | 
OC(CN1CCC(Cc2ccc(F)cc2)CC1)c1ccc(Cl)cc1 (stereo not given) |  | 108% (inactive)
Oc1cccc(-c2nc(N3CCOCC3)c3oc4ncccc4c3n2)c1 | 0.0855 µM (active) | 
Cc1ccccc1C(OCCN(C)C)c1ccccc1 (stereo not given) |  | 96.3% (inactive)
Cc1cc(C=c2sc3nc4ccccc4n3c2=O)c(C)n1-c1ccccc1 |  | 95.9% (inactive)
NNCCc1ccccc1 |  | 87% (inactive)
CCc1ccc(CCOc2ccc(CC3SC(=O)NC3=O)cc2)nc1 (stereo not given) |  | 105% (inactive)
NCCCC(N)(C(=O)O)C(F)F (stereo not given) |  | 104% (inactive)
O=c1n(CCCN2CCN(c3cccc(Cl)c3)CC2)nc2ccccn12 |  | 99.4% (inactive)
O=C(O)CCc1ccc(NCc2cccc(Oc3ccccc3)c2)cc1 |  | 108% (inactive)
CS(=O)(=O)Oc1ccc2c(NC(N)=O)c(C(=O)c3ccc(Cl)cc3Cl)oc2c1 | 23.5 µM (active) | 
COc1ccc2nc(S(=O)Cc3ncc(C)c(OC)c3C)[nH]c2c1 (stereo not given) |  | 91.2% (inactive)
CCn1c(-c2nonc2N)nc2cnc(Oc3cccc(NC(=O)c4ccc(OCCN5CCOCC5)cc4)c3)cc21 | 10.5 µM (active) | 
Cc1c(C)c2c(c(C)c1O)CCC(C)(COc1ccc(CC3SC(=O)NC3=O)cc1)O2 (stereo not given) | 20.9 µM (active) | 
